{"source": "PubChem BioAssay (NCATS)", "note": "Records with an inconclusive call do not appear. Activity calls are given as the source filed them. Calls come from the whole dose curve; as a rule, active = well fitted inhibition curve with a large enough effect; inconclusive = small, poorly fitted or top-dose-only effect; inactive = no such curve, though single readings can be large or run the other way.", "data": [{"tested_on": "Zika virus NS2B-NS3 protease (linked construct)", "assay": "Primary screen NINDS Rhodamine qHTS for Zika virus inhibitors (AID 1347160); note: nearly all actives have a fitted effect of over 55% in size", "settings": "purified NS2B-NS3 protease, Rhodamine110 substrate fluorescence; series mostly up to 57.1 µM", "source_text": "Avindra Nath, Ph.D., National Institute of Neurological Disorders and Stroke (NINDS), Bethesda, MD\nRadhakrishnan Padmanabhan, Ph.D., Georgetown University (GU), Washington D.C.\nZika Virus causes congenital defects, including microcephaly and is associated with Guillain-Barre syndrome, eningoencephalitis and myelitis in infected adult. […] Using a target-based approach, we hope to establish a screening paradigm to uncover novel, cell-active NS2B-NS3 protease (Zika Virus) specific inhibitors from NCATS' collection of small molecules using qHTS.\nFour assay panel was created to identify potential Zika Virus inhibitors. Namely, (1) GU unlinked NS2B-NS3 AMC tagged protease qHTS, (2) GU unlinked NS2B-NS3 Rhodamine tagged protease qHTS, (3) NINDS linked NS2B-NS3 AMC tagged protease qHTS, (4) NINDS linked NS2B-NS3 Rhodamine tagged protease qHTS. Active compounds were re-acquired and re-screened to confirm inhibition. Inhibitors were further screened against various confirmatory and counterscreens in dose response format.\nEarly Translation Branch (ETB)\nNational Center for Advancing Translational Sciences (NCATS), Rockville, MD\nNational Institute of Health (NIH), Bethesda, Maryland\nFor the linked assay, Nath lab (NINDS) provided the purified linked NS2B-NS3 protease which is consists of hydrophilic domain of NS2B linked to the NS3 protease domain by a flexible (-[…]-) linker. Control compound aprotinin is obtained from Thermo Scientific (#78432; Waltham, Massachusetts). Rhodamine110 substrate ([N-Cbz]-Nle-Lys-Arg-Arg-Rhod110-Arg-Arg-Lys-Nle-[N-Cbz]) was purchased from either Genscript or Bachem.\n1536-well Protease (Rhodamine110 Substrate) Assay:\nBriefly, 3 microL of enzyme (25 nM final concentration), in assay buffer (10 mM Tris-HCl pH 8.0 with 0.01% Tween 20) were dispensed into a 1,536-well solid-bottom black plate (Greiner Bio One, Monroe, NC). Twenty-three nL of compounds (final concentration range 7.28 nM to 114 microM) or control Aprotinin (final concentration range 3.47 nM to 114 microM) were transferred via Wako Pin-tool (Wako Automation, Richmond, VA). Samples were incubated (room temperature, protected from light) for 15 minutes followed by a 1 microL Rhodamine110 substrate addition (1.5 microM final concentration). Plates were then immediately read on a ViewLux High-throughput CCD imager (PerkinElmer, Waltham, MA) equipped with FITC fluorescence optics (480(20) nm excitation, 540(25) nm emission), then incubated (room temperature, protected from light) for 15 minutes (~15% conversion). The change in fluorescence intensity over the 15-minute reaction period was normalized against no-inhibitor and no-enzyme controls and the resulting percent inhibition data were fitted to a 4-parameter Hill equation. Aprotinin was used as intraplate control.", "values": [{"smiles": "O=c1[nH]c(=O)n([C@H]2CCCO2)cc1F", "outcome": "inactive"}, {"smiles": "Cc1ccc(C(=O)C(C)CN2CCCCC2)cc1", "note": "(stereo unspecified)", "outcome": "inactive"}, {"smiles": "CC(=O)O[C@]1(C(C)=O)CC[C@H]2[C@@H]3C[C@H](C)C4=CC(=O)CC[C@]4(C)[C@H]3CC[C@@]21C", "outcome": "inactive"}, {"smiles": "COC(=O)CCc1ccc(OCC(O)CNC(C)C)cc1", "note": "(stereo unspecified)", "outcome": "inactive"}, {"smiles": "COc1ccc(CN2CCN(C(c3ccc(F)cc3)c3ccc(F)cc3)CC2)c(OC)c1OC", "outcome": "inactive"}, {"smiles": "Cc1ccccc1C(=O)Nc1ccc(C(=O)N2CCCC(N(C)C)c3ccccc32)cc1", "note": "(stereo unspecified)", "outcome": "inactive"}, {"smiles": "NC(=NCCCCCCN=C(N)/N=C(\\N)Nc1ccc(Cl)cc1)/N=C(\\N)Nc1ccc(Cl)cc1", "outcome": "inactive"}, {"smiles": "CC(=O)OCC(=O)[C@@]1(O)[C@H](C)C[C@H]2[C@@H]3CCC4=CC(=O)C=C[C@]4(C)[C@@]3(F)[C@@H](O)C[C@@]21C", "outcome": "inactive"}, {"smiles": "CN(C)CCCOc1nn(Cc2ccccc2)c2ccccc12", "outcome": "inactive"}, {"smiles": "CC(C)(C)CC(C)(C)c1ccc(OCCOCC[N+](C)(C)Cc2ccccc2)cc1", "outcome": "inactive"}, {"smiles": "C#C[C@]1(OC(C)=O)CC[C@H]2[C@@H]3CCC4=C[C@@H](OC(C)=O)CC[C@@H]4[C@H]3CC[C@@]21C", "outcome": "inactive"}, {"smiles": "CC(C)(C)NC(=O)[C@@H]1CN(Cc2cccnc2)CCN1C[C@@H](O)C[C@@H](Cc1ccccc1)C(=O)N[C@H]1c2ccccc2C[C@H]1O", "outcome": "inactive"}, {"smiles": "Cc1nc2n(c(=O)c1CCN1CCC(c3noc4cc(F)ccc34)CC1)CCC[C@H]2O", "outcome": "inactive"}, {"smiles": "CN1[C@@H]2CC[C@H]1CC(OC(=O)c1c[nH]c3ccccc13)C2", "note": "(stereo partly specified)", "outcome": "inactive"}, {"smiles": "CN1C(CCl)Nc2cc(Cl)c(S(N)(=O)=O)cc2S1(=O)=O", "note": "(stereo unspecified)", "outcome": "inactive"}, {"smiles": "CCCCS(=O)(=O)N[C@@H](Cc1ccc(OCCCCC2CCNCC2)cc1)C(=O)O", "outcome": "inactive"}, {"smiles": "CC(C)n1nc(-c2cc3cc(O)ccc3[nH]2)c2c(N)ncnc21", "outcome": "inactive"}, {"smiles": "COC(=O)C1=C(C)NC(C)=C(C(=O)O[C@@H]2CCCN(Cc3ccccc3)C2)[C@@H]1c1cccc([N+](=O)[O-])c1", "outcome": "inactive"}, {"smiles": "CC(=O)OCC(=O)[C@@]1(O)CC[C@H]2[C@@H]3CCC4=CC(=O)C=C[C@]4(C)[C@H]3[C@@H](O)C[C@@]21C", "outcome": "inactive"}, {"smiles": "OC[C@H]1O[C@H](O[C@]2(CCl)O[C@H](CCl)[C@@H](O)[C@@H]2O)[C@H](O)[C@@H](O)[C@H]1Cl", "outcome": "inactive"}, {"smiles": "Nc1ccn([C@@H]2O[C@H](CO)[C@@H](O)C2(F)F)c(=O)n1", "outcome": "inactive"}, {"smiles": "CC(CCc1ccccc1)NCC(O)c1ccc(O)c(C(N)=O)c1", "note": "(stereo unspecified)", "outcome": "inactive"}, {"smiles": "CN1CCN(C(c2ccccc2)c2ccccc2)CC1", "outcome": "inactive"}, {"smiles": "COc1cccc(OC)c1C(=O)N[C@@H]1C(=O)N2[C@@H]1SC(C)(C)[C@@H]2C(=O)O", "outcome": "inactive"}, {"smiles": "O=C(OCCOCCO)c1ccccc1Nc1cccc(C(F)(F)F)c1", "outcome": "inactive"}, {"smiles": "CN1CCC[C@@H]1c1cccnc1", "outcome": "inactive"}]}]}
